Assay results from PubChem BioAssay (NCI).
About 79,000 compounds went through this panel and 15% of them were active in at least one assay; those are over-represented in the sample as a whole. Rule as the data show it: active = growth inhibition above about 70%; inactive = the rest.

Columns and labels:
[1] = NCI Yeast Anticancer Drug Screen. Data for the rad50 strain (AID 155);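 also: 0% = growth of vehicle-only cultures of the same strain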; conditions: S. cerevisiae rad50 strain growth inhibition; at 50.0 µM; active compounds read high
Method in brief: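 Growth of the mutant yeast was measured after compound exposure and referenced to vehicle-treated cultures.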

[2] = NCI Yeast Anticancer Drug Screen. Data for the mec2-1 strain (AID 157); conditions: S. cerevisiae mec2-1 strain, at 50.0 µM, active compounds read high
Method in brief: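 Yeast mec2-1 mutant treated with compound. Readout: growth inhibition vs vehicle controls.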

[3] = NCI Yeast Anticancer Drug Screen. Data for the sgs1 mgt1 strain (AID 161);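 also: 0% = growth of cultures given vehicle only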; conditions: S. cerevisiae sgs1 mgt1 strain, at 50.0 µM, active compounds read high
Method in brief: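 Read-out: growth inhibition vs vehicle controls. Cells: mutant yeast strain deficient in DNA damage repair.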

[4] = NCI Yeast Anticancer Drug Screen. Data for the cln2 rad14 strain (AID 165);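 also: 0% = growth equal to vehicle treated cultures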; conditions: S. cerevisiae cln2 rad14 strain, at 50.0 µM, active compounds read high
Method in brief: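 cln2 rad14 yeast strain; compound exposure; growth inhibition read vs vehicle controls.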

[5] = NCI Yeast Anticancer Drug Screen. Data for the bub3 strain (AID 167); conditions: S. cerevisiae bub3 mutant strain, at 50.0 µM, active compounds read high
Method in brief: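 Whole-cell yeast assay. The mutant strain was incubated with compounds, and growth inhibition was determined by comparison with vehicle-treated cells.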

[6] = NCI Yeast Anticancer Drug Screen. Data for the mlh1 rad18 strain (AID 175); conditions: S. cerevisiae mlh1 rad18 strain growth inhibition; at 50.0 µM; active compounds read high
Method in brief: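 Yeast w/ defined DNA-repair lesions; compound exposure; growth vs vehicle controls → % inhibition.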

Measured: growth inhibition

O=c1c(C(c2ccc(Cl)cc2)c2c(O)c3ccccc3n(-c3ccccc3)c2=O)c(O)c2ccccc2n1-c1ccccc1
inactive: [1] -12.9% | [2] -0.65% | [3] -9.95% | [4] -12.4% | [5] -0.8% | [6] -3.4%

Cc1cc(C(=O)O)ccc1C(=O)O
inactive: [1] -13.8% | [2] -31.6% | [3] -1.95% | [4] -39.4% | [5] -20.4% | [6] -25.1%

O=S(=O)(c1ccc(Nc2nnc(-c3ccccc3)s2)cc1)N1CCCCC1
inactive: [1] -4% | [2] 12.8% | [3] 42.3% | [4] -23.1% | [5] 40.9% | [6] 5.65%

C[Si](C)(/C(=C/COCc1ccccc1)CCOC1CCCCO1)c1ccccc1 (stereo unspecified)
inactive: [1] -5.4% | [2] -6.95% | [3] -17.1% | [4] -10.9% | [5] 0.6% | [6] -27.4%

CC1(C)COC(c2c(F)cccc2Cl)=N1
inactive: [1] 3% | [2] -13.8% | [3] 6.2% | [4] 22.4% | [5] 11.7% | [6] 13.2%

COc1cc(OC)c2c(c1)OC(c1ccccc1)CC2=O (stereo unspecified)
inactive: [1] -3.3% | [2] 3.05% | [3] -18.2% | [4] 2.25% | [5] 13.8% | [6] 11.8%

O=c1cc(-c2ccc3ccccc3n2)oc2ccccc12
inactive: [1] -16.4% | [2] 2.5% | [3] 3.7% | [4] 28.3% | [5] -1.95% | [6] -4.2%

OC1CCC(O)[C@H]2[C@@H]1[C@@H]1S[C@H]2c2ccccc21 (stereo partly specified)
inactive: [1] -2.55% | [2] -14.8% | [3] -22.4% | [4] 1.7% | [5] -10.3% | [6] -1.85%

CN1NC(=O)SC(=O)c2ccccc2C1=O
inactive: [1] -16.4% | [2] 22% | [3] 0.1% | [4] -12.1% | [5] 0.15% | [6] 0.65%

CCOC(=O)C(CN)c1ccccc1 (stereo unspecified)
inactive: [1] -9.15% | [2] -9.5% | [3] 8.1% | [4] -32.9% | [5] -1.25% | [6] 3.6%

CC1=CC(=O)C2=C(C)CCC3C(C)C(=O)OC3C12 (stereo unspecified)
inactive: [1] -4.2% | [2] -9.85% | [3] -6.75% | [4] 10.8% | [5] -3.55% | [6] -60.7%

CCCCOC(=O)C(=O)C(CC(C(=O)Cc1ccccc1)c1ccccc1)C(=O)C=C(C)C (stereo unspecified)
inactive: [1] -0.1% | [2] -5.3% | [3] -0.7% | [4] -12.1% | [5] 27.2% | [6] -18.2%

Cn1c2ccccc2c2c3c(ccc21)C(=O)c1ccccc1C3=O
inactive: [1] 6.85% | [2] -3.9% | [3] 7.15% | [4] -62.6% | [5] 8.2% | [6] -2.5%

O=C(Nc1ccc([N+](=O)[O-])cc1)c1ccc(Cl)cc1
inactive: [1] -4.7% | [2] 7.75% | [3] -1.35% | [4] -50.5% | [5] 5.15% | [6] -36.5%

C(=Nc1cccc2ccccc12)Nc1cccc2ccccc12
inactive: [1] -10.9% | [2] -38.7% | [3] -5.8% | [4] -6.7% | [5] -48.8% | [6] 1.25%

c1ccc(C2(c3ccccc3)Oc3ccccc3O2)cc1
inactive: [1] -10.1% | [2] 3.65% | [3] -6.45% | [4] -37.5% | [5] -6.4% | [6] 7.3%

O=C(NNC1=NCCN1Cc1ccccc1)c1cccc(Cl)c1
inactive: [1] -6.1% | [2] -25.4% | [3] 13.3% | [4] 14.6% | [5] -0.8% | [6] 2.15%

CC(=O)OCc1cn(S(=O)(=O)c2ccc(C)cc2)cn1
inactive: [1] 17.9% | [2] -2.45% | [3] 19.1% | [4] -2.65% | [5] 11.6% | [6] -51.9%

O=C1OCC/C1=C\c1ccsc1
inactive: [1] 6.4% | [2] 10.2% | [3] -6.9% | [4] -6% | [5] -8.3% | [6] -3.4%

O=C1CN(c2cccc(C(F)(F)F)c2)C(=O)CN1CCN1CC(=O)N(c2cccc(C(F)(F)F)c2)CC1=O
inactive: [1] -30.6% | [2] -6.4% | [3] -3.55% | [4] -6.45% | [5] -14.1% | [6] -5.2%

CCOC(=O)C(F)(F)C(F)(F)C(F)(F)F
inactive: [1] 5.45% | [2] -16.4% | [3] 9.1% | [4] 10.9% | [5] -5.55% | [6] 11.8%

C/C=C(\C)C(=O)OC1CC(OC(=O)/C(C)=C/C)C2(C)C3C(=O)C=C(C)C2C3C1(C)C (stereo unspecified)
inactive: [1] 18.8% | [2] 5.85% | [3] 34.6% | [4] 25.6% | [5] 3.05% | [6] 6.8%

O=c1c(SCc2ccccc2)c(N2CCOCC2)cnn1-c1ccccc1
inactive: [1] 28.4% | [2] -1.85% | [3] 22.8% | [4] 30.1% | [5] 22.1% | [6] 7.75%

COc1ccc(CCNC(=O)CCc2ccccc2CO)cc1OC
inactive: [1] 15.8% | [2] 13.9% | [3] -36.9% | [4] -5.9% | [5] -39.2% | [6] -5.9%

Nc1ccc(-c2csc(Nc3ccnc4cc(Cl)ccc34)n2)cc1
inactive: [1] -1.75% | [2] -5.4% | [3] 4.25% | [4] -7.85% | [5] 18.9% | [6] 7.6%

O=CNc1cccc2c(=O)[nH][nH]c(=O)c12
inactive: [1] -21.9% | [2] -46.8% | [3] -56.6% | [4] 18.1% | [5] -26.1% | [6] -39.1%

COC(=O)Cc1cccnc1
inactive: [1] -3.3% | [2] -6.85% | [3] -11.3% | [4] -0.55% | [5] 0.05% | [6] 12.7%

C/C=C(\CC)C(C)(C#N)C(=O)OCC (stereo unspecified)
inactive: [1] -13.3% | [2] -33.3% | [3] -21.2% | [4] -3.45% | [5] -27.8% | [6] -29.1%

O/N=C1\CCn2cccc21
inactive: [1] -12.1% | [2] 15.1% | [3] -18.2% | [4] 0.25% | [5] 19.4% | [6] -11.2%

CC(C)=CCNc1ncnc2c1c(C#N)cn2C1OC(CO)C(O)C1O (stereo unspecified)
inactive: [1] -1.2% | [2] -23.7% | [3] -23.4% | [4] 15.7% | [5] -17.5% | [6] -5.95%

C[N+]1(C)CCCC(CN2c3ccccc3Sc3ccccc32)C1 (stereo unspecified)
inactive: [1] 10.8% | [2] -3.85% | [3] 7.85% | [4] -13.4% | [5] 5.9% | [6] 15.4%

CCC(=O)c1nc(N)[nH]c1CC
inactive: [1] -36.7% | [2] -21.6% | [3] -12.1% | [4] -44.3% | [5] -3% | [6] -6.45%

COc1ccc(C(C)=O)cc1CO/N=C1\CSCc2ccccc21
inactive: [1] 22.9% | [2] 12.4% | [3] 34.5% | [4] 22.4% | [5] 48.2% | [6] 12.2%

O=C(/C=C/c1ccc(Cl)c(Cl)c1)c1ccccc1
inactive: [1] -7.1% | [2] -52.9% | [3] -7.9% | [4] -16.9% | [5] 35% | [6] -59.4%

CCC(=O)NN1C(=O)c2ccccc2C1=O
inactive: [1] -13.8% | [2] -15.4% | [3] -23.4% | [4] -13.2% | [5] -16.5% | [6] -10.2%

CCn1c(=O)c2c3cc(OC(C)=O)ccc3oc2c2ccc(OC(C)=O)cc21
inactive: [1] -23.3% | [2] -24.4% | [3] -6.8% | [4] 10.3% | [5] 12.9% | [6] -4.75%

CCC1(CC)C(=O)NN(C(=O)c2ccccc2)C1=O
inactive: [1] 19.3% | [2] -20.1% | [3] 28.4% | [4] 13.6% | [5] -4.45% | [6] -43.4%

O=C1NC(=O)C(=Nc2cccc3c(=O)[nH][nH]c(=O)c23)C(c2nc3ccccc3s2)C1=O (stereo unspecified)
inactive: [1] 20.2% | [2] -9.7% | [3] -12.8% | [4] 8.7% | [5] -3.05% | [6] 4.7%

CNC(=O)CN(CC(=O)NC)C(=O)NC
inactive: [1] 9.95% | [2] 7.3% | [3] -18% | [4] -3.65% | [5] -2.35% | [6] 1.55%

Cc1ccc(S(=O)(=O)N/N=C2\CCC3CC3CC\C2=N/NS(=O)(=O)c2ccc(C)cc2)cc1 (stereo unspecified)
inactive: [1] -0.85% | [2] -4.4% | [3] 0.6% | [4] -9.1% | [5] -2.7% | [6] -5.75%

CC[N+](C)(CC)CCOC(=O)C(c1ccccc1)C(O)C1CCCC1 (stereo unspecified)
inactive: [1] -6.85% | [2] 3.45% | [3] -0.2% | [4] -6.2% | [5] 20.9% | [6] -8.15%
